Data: ChEMBL document CHEMBL4513216, “Probing the Open Global Health Chemical Diversity Library for Multistage-Active Starting Points for Next-Generation Antimalarials” (ACS Infect Dis, 2020)
In all, about 69,000 compounds went through this assay and about 8,600 (12%) showed an effect of 50% or more. The list comes from a sample in which strong results are over-represented; it also holds similar structures and randomly drawn compounds.

Tested on: Plasmodium berghei
Test: Screen against P. berghei liver stage (PbLuc), transformed with Luciferase, at 10uM
Assay type: functional, HepG2
Settings: tested at 10 uM

Row | SMILES | INHIBITION [%]
1 | Cc1nc(CN(C)C2CCN(CC3CCC3)C2)no1 (centres undefined) | 18.2
2 | Cc1nn(C)c(N2CCOCC2)c1CNC(c1ccccc1)C1CC1 (centres undefined) | 14.6
3 | Cc1csc(N2CCCN(C3Cc4ccccc4C3)CC2)n1 | 73.9
4 | Cn1nccc1C(=O)N1CCC(c2nnsc2S(C)(=O)=O)CC1 | 30.95
5 | CC(C)N(Cc1ccccn1)Cc1nc2c(cnn2C)c(=O)[nH]1 | 25.65
6 | Cc1ccoc1C(=O)N1C[C@@H](N2CCN(C)CC2)[C@H]2OCCC[C@H]21 | -26.5
7 | Cc1csc(N2CCCN(C(=O)c3occc3C)CC2)n1 | 46.2
8 | Cc1nnc(Nc2cccc(C3CCN(CCO)CC3)n2)s1 | 13.6
9 | CCNCCOc1ccc(-c2cc(N)nc3[nH]ccc23)cc1 | 59.5
10 | CC(C)NC(=O)[C@H](C)NC(=O)N1CCN(c2ccc(Cl)cc2)CC1 | 38.1
11 | Cc1nc(CN2C[C@@H]3CN(C(=O)NC(C)C)C[C@@H]3C2=O)cs1 | 11.3
12 | CCC(CNC(=O)Cn1ccnc1)Oc1cccc(F)c1 (centres undefined) | 42.4
13 | Cc1ccc(CN2C[C@H](N3CCOCC3)[C@@H]3OCCC[C@@H]32)o1 | -22.1
14 | CCN1CCN(C(C)(C)CNc2nc(C)cc(C3CCC3)n2)CC1 | 9.52
15 | COCCNC(=O)NC1(c2nc(-c3ccncc3)no2)CCCCC1 | 56.3
16 | O=c1oc(-c2cccs2)nn1CC(O)c1ccc(F)cc1 (centres undefined) | -23.5
17 | Cc1nnc(NCCC(=O)N(C)Cc2ccccc2)c(C#N)c1C | -5.65
18 | Cc1ccsc1CNC1CCCN(Cc2noc(C3CC3)n2)C1 (centres undefined) | 31.8
19 | N#Cc1cccnc1N1CCC(OCc2ccccc2)CC1 | 18.9
20 | C=C(C)COc1cccc(C(=O)N2CCC3(CCOCC3)CC2)c1 | 52.6
21 | Cc1ccc(C(=O)N2CCC3(CCN(c4ccsc4)C3=O)C2)cn1 (centres undefined) | -14.3
22 | COc1cc(NC(=O)N2CCCC2c2ccco2)cc(OC)c1 (centres undefined) | 45.5
23 | Cc1cc(C(=O)N2CCCC2CN2CCCC2)no1 (centres undefined) | 61.1
24 | CCc1noc(CN(C)Cc2cc3ccc(Cl)cc3[nH]c2=O)n1 | -4.37
25 | C[C@]1(O)CCN(Cc2cccnc2)C[C@@H]1Oc1cccc(F)c1 | 44.1
26 | Cc1ccc(CC(=O)N2CCCC(c3ccn[nH]3)C2)cn1 (centres undefined) | 22.965
27 | CCOc1ccc(C(=O)Nc2c(C)nc3ccccn3c2=O)cc1 | 56.5

Row | SMILES | INHIBITION [%]
28 | Cc1nc(CN2CCCN(Cc3nc4ccccc4o3)CC2)no1 | -24.7
29 | COc1cccc2c1OCC(NC(=O)NC1CCN(C3CC3)CC1)C2 (centres undefined) | -3.16
30 | CSc1ccc(C(=O)N2CC(=O)N(CC(C)(C)C)CC(O)C2)cc1 (centres undefined) | 37.4
31 | CNc1nc2c(c(C(=O)N3CCCC3)n1)CN(C(=O)c1cccs1)CC2 | -37.9
32 | O=C(Cc1ccc2c(c1)OCC2)Nc1nn[nH]n1 | 23.1
33 | Cc1ccc(C(=O)NS(=O)(=O)c2ccccc2Cl)c(=O)[nH]1 | 35.9
34 | COc1nc2ccn(CCc3cc(O)nc(C)n3)c(=O)c2cc1C#N | 58.3
35 | COc1c(CNCCC(=O)NC2CCCC2)c(C(C)C)nn1C | 21
36 | CCNC(=O)[C@@H]1C[C@@H](NC(=O)c2ccc(C)cc2O)CN1CCCSC | 15.9
37 | CC(C)(C)NC(=O)CNc1ccc(Br)cn1 | 25.4
38 | O=c1c(Cc2ccccc2)c(O)ccn1Cc1cccs1 | -23.5
39 | CC(C)(C)c1ncc2c(n1)CN(c1cc(NCCO)nc(N)n1)C2 | 3.84
40 | O=C1[C@@H]2CCN(Cc3ccoc3)C[C@@H]2OCCN1c1cccnc1 | 54.4
41 | CN(CC(O)COc1ccc(C(F)(F)F)cc1)C(=O)Nc1nncs1 (centres undefined) | -0.87
42 | Nc1ncnc2nc(C3CCCCN3)ccc12 (centres undefined) | 26.45
43 | COc1ccc(-n2cccn2)c(CN2CCC3(CCCN(C)C3=O)C2)c1 (centres undefined) | 43.9
44 | Cc1cc(OCC(=O)NS(=O)(=O)c2cccnc2)ccc1Cl | 38.5
45 | CCNC(=O)N(C)Cc1ccc(SC)c(OC)c1 | 55.1
46 | COCCNC(=O)Cn1c(-c2cccc(Cl)c2)nc(C)c(CCO)c1=O | 18.2
47 | CC(C)Cc1cc(NC(=O)c2ccccc2)n(C)n1 | 10
48 | CCOc1cccc(C(C(=O)O)N(C)Cc2cc(C)no2)c1 (centres undefined) | -24.6
49 | COCCCN1CCC(N(Cc2noc(C)n2)C(C)=O)C1 (centres undefined) | 16.9
50 | CC(C(=O)NC(N)=O)N(C)CCCc1cc(-c2ccccc2)no1 (centres undefined) | -28.36
51 | Cc1nnsc1C(=O)N1CCC(c2nc3ccccc3[nH]2)CC1 | 65.4
52 | O=C1CN(c2ccc(CNC(=O)NCCO)cc2)CCN1 | 52.5
53 | CN(C)c1cc(CNC(=O)c2cc(F)ccc2F)ccn1 | -2.53
54 | Cc1ccc(S(=O)(=O)c2ncccc2CN2CCOCC2)cc1 | 37.8
